Screens from PubChem BioAssay.
JMJD2A Tudor: blocks the human JMJD2A Tudor domain. actives 4.4% (n = 390,000). AlphaScreen JMJD2A-Tudor / H3K4me3 peptide binding. Potency, µM (series often up to 114 µM), usual class: inhibitors; further: nearly all actives have a fitted effect of over 50% in size
HP1b binding inh: blocks HP1-beta chromodomain binding to methylated histone tails | actives 0.56% (n = 390,000) | P83916 | AlphaScreen HP1-beta / biotin-H3K9me3 peptide binding | Potency, µM (series often up to 114 µM), hits mostly inhibitors | AID 540317; further: nearly all actives have a fitted effect of over 70% in size
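AlphaScreen: HP1-beta (50 nM) preformed 30 min with biotin-H3(1-18)K9me3 peptide (50 nM) in PBS pH 7.4, 0.01% Tween-20. Compound added for 30 min at RT, then streptavidin donor/nickel chelate acceptor beads (10 ug/mL) for 30 min.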
VDR inh: inhibitors of human vitamin D receptor | P11473 | VDR-SRC2-3 peptide fluorescence polarization, 2 h | Potency, µM, actives largely listed as inhibitors | actives 0.93% (n = 400,000)
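The screen uses fluorescence polarization to detect compounds that interfere with recruitment of the SRC2-3 coactivator peptide to VDR; plates are read after 2 h at room temperature.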
PLK1 PBD block: inhibitors of human PLK1 polo-box domain binding. Plk1 PBD binding of FITC phosphopeptide, fluorescence polarization. Potency, µM, usual class: inhibitors. actives 2.8% (n = 360,000). AID 720504; further: series mostly up to about 57 µM; nearly all actives have a fitted effect of over 65% in size
BAZ2B inh: blocks human BAZ2B | Q9UIF8 | AlphaScreen BAZ2B-H3K14Ac peptide displacement | Potency, µM (titrated, usually from 114 µM), actives largely listed as inhibitors | actives 4.4% (n = 360,000); further: nearly all actives have a fitted effect of over 60% in size
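Protein-peptide AlphaScreen: BAZ2B 50 nM, b-H3K14Ac 50 nM, 1x PBS pH 7.4 + 0.01% Tween-20. Preincubation 30 min RT; cpd 30 min RT (top 110 uM); beads 20 min RT, light-protected.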
G9a block: inhibitors of human histone lysine methyltransferase G9a | actives 8.8% (n = 350,000) | G9a H3K9 monomethylation, AlphaScreen, 2 h | Potency, µM (doses to about 102 µM), usual class: inhibitors; further: nearly all actives have a fitted effect of over 75% in size
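Readings reflect AlphaScreen signal from monomethyl-H3K9 antibody detection. HMT at 20 nM; substrate b-H3K9 500 nM; cofactor SAM 20 uM; 2 h RT reaction; compounds tested as titrations in qHTS with 15 min preincubation.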
Each line names hits and unclear results; the compound was inactive in the other large screens; ! = a repeat was not active. A selection: hits, their analogues and other compounds. The true share with any hit is near 11%. The call rests on the fitted dose curve; in most records, active means well fitted curve in the direction sought with a large enough effect; inconclusive means small, poorly fitted or top-dose-only effect, or another doubt; inactive means no such curve, though single readings can be large; an effect the other way counts as inactive or inconclusive.

COc1ccc(CN2CCNC(=O)C2CC(=O)N(C)Cc2nccs2)cc1OC (stereo unspecified)	none (no result: G9a block)
CC(=O)c1ccc(NC(=O)c2cn(-c3ccccc3)nc2-c2ccc(Br)cc2)cc1	none (no result: PLK1 PBD block)
COc1ccc(S(=O)(=O)N2CCOCC2)cc1	none (no result: PLK1 PBD block, BAZ2B inh, G9a block)
CCOC(=O)c1cc(-c2ccccc2)sc1NC(=O)CCN1C(=O)c2ccccc2C1=O	none
Cc1ccc(OCc2cc(=O)n3ccsc3n2)c(NC(=O)c2ccco2)c1	none (no result: PLK1 PBD block)
Cc1nn(-c2ccccc2)c2c1N(CCCC(=O)NCc1ccc(N(C)C)cc1)C(=O)CS2	JMJD2A Tudor 56µM, BAZ2B inh inconclusive, G9a block inconclusive (no result: PLK1 PBD block)
CCc1ccccc1NC(=O)CCCn1c(=O)c2cccn2c2ccccc21	JMJD2A Tudor inconclusive, BAZ2B inh inconclusive, G9a block inconclusive (no result: PLK1 PBD block)
Cc1cc(C(=O)NNc2ccc(F)cc2F)no1	none
COc1ccc(OCCN2CCN(S(=O)(=O)c3ccccc3C(F)(F)F)CC2)cc1	none
O=C(CNC(=O)c1nc[nH]c1C(=O)NCC(=O)OCc1ccccc1)OCc1ccccc1	JMJD2A Tudor inconclusive, BAZ2B inh inconclusive (no result: G9a block)
CCOC(=O)c1sc(Nc2ccc(F)cc2)nc1C	none
COc1ccc(N2CCN(C(=O)c3cccc(NS(=O)(=O)c4cccc(F)c4)c3)CC2)cc1	BAZ2B inh 40µM (no result: G9a block)
C=C(C)C(=O)c1cccs1	none (no result: JMJD2A Tudor, HP1b binding inh, PLK1 PBD block, BAZ2B inh, G9a block)
CCNC(=O)C1(C)CCN(Cc2csc(-c3ccccc3)n2)C1 (stereo unspecified)	none (no result: JMJD2A Tudor, HP1b binding inh, VDR inh, BAZ2B inh, G9a block)
CC1CCN(c2ccc3c(c2)S(=O)(=O)c2ccccc2C3=O)CC1	none (no result: BAZ2B inh, G9a block)
CCc1ccccc1NC(=O)CC(NCc1ccccc1)C(=O)O (stereo unspecified)	JMJD2A Tudor inconclusive, G9a block 28µM
CCN(c1ccccc1)S(=O)(=O)c1ccc(C(=O)Nc2nnc(CSC)o2)cc1	BAZ2B inh inconclusive, G9a block inconclusive
COc1ccc2c(c1)N(C[C@@H](C)CN(C)C)c1ccccc1S2	G9a block 7.9µM (no result: JMJD2A Tudor, HP1b binding inh, PLK1 PBD block, BAZ2B inh)
O=C(NNC(=S)NC(=O)c1ccccc1)c1ccc([N+](=O)[O-])cc1	PLK1 PBD block 26.7µM
O=c1oc2cc(O)ccc2c2ccccc12	BAZ2B inh inconclusive, G9a block 2µM
Cc1cc(C(=O)N2CCCC(N3CCN(c4ccccc4C)CC3)C2)no1 (stereo unspecified)	none (no result: JMJD2A Tudor, HP1b binding inh, VDR inh, BAZ2B inh, G9a block)
CN(C(=O)c1ccc(C#N)cc1)c1nnc(-c2ccccn2)s1	none
COc1ccc(CC(=O)NCc2n[nH]c(=S)n2C)cc1	JMJD2A Tudor inconclusive, G9a block 44.7µM
C1=C(CCNc2ncnc3c2[nH]c2ccccc23)CCCC1	BAZ2B inh inconclusive, G9a block 56µM
O=C(O)c1ccc(NC(CSCc2ccccc2F)C(=O)O)c([N+](=O)[O-])c1 (stereo unspecified)	JMJD2A Tudor 32µM, G9a block inconclusive
Cc1nc2c(-c3ccccc3)c(C)[nH]n2c(=O)c1Cc1ccc(C(C)C)cc1	none (no result: PLK1 PBD block)
CC(C)NC(=O)C1(C)CCCN1C/C=C/c1ccccc1 (stereo unspecified)	none (no result: JMJD2A Tudor, HP1b binding inh, VDR inh, BAZ2B inh, G9a block)
CCCCC1Cc2[nH][nH]c(=O)c2C(c2ccc(F)cc2)O1 (stereo unspecified)	PLK1 PBD block 8.4µM (no result: JMJD2A Tudor, HP1b binding inh, VDR inh, BAZ2B inh, G9a block)
CCS(=O)(=O)c1nc(S(=O)(=O)c2ccc(C)cc2)c(N2CC(C)OC(C)C2)s1 (stereo unspecified)	none (no result: G9a block)
O=C(N/N=C/c1sc(=O)n(-c2ccccc2)c1Cl)c1ccncc1	G9a block 50µM
O=C(CSc1n[nH]c(-c2cccs2)n1)NCCc1ccccc1	G9a block inconclusive
O=C(NCC1CCCN1S(=O)(=O)c1ccccc1)C(=O)NC1CC1 (stereo unspecified)	JMJD2A Tudor 35.5µM, G9a block 50.1µM
O=C(/C=C/c1ccccc1)Nc1nnc(-c2ccco2)o1	none
COc1ccc(-c2sc(Nc3ccccc3)n[n+]2-c2ccc(F)cc2)c(C)c1C	JMJD2A Tudor inconclusive, BAZ2B inh inconclusive, G9a block inconclusive
O=C(COc1ccccc1F)Nc1cc(S(=O)(=O)Nc2cccc(Cl)c2)ccc1O	PLK1 PBD block 24µM, G9a block inconclusive
CCCn1c(CN2CCN(c3ccc(OC)cc3)CC2)nc2c1c(=O)[nH]c(=O)n2C	G9a block 25µM (no result: PLK1 PBD block)
CCC(CNc1cc(OC)cc2cccnc12)NC1CCCCC1 (stereo unspecified)	JMJD2A Tudor 56µM, BAZ2B inh inconclusive, G9a block 5µM
Cc1ncc(CO)c(/C=N/NC(=O)c2cc(O)c(O)c(O)c2)c1O	BAZ2B inh 10µM, G9a block inconclusive (no result: JMJD2A Tudor, HP1b binding inh, VDR inh, PLK1 PBD block)
Cc1ccc(NC(=O)/C=C/C(=O)O)c([N+](=O)[O-])c1	G9a block inconclusive
COc1cc(OC)cc(C(=O)Nc2sc3c(c2C(N)=O)CCC3)c1	none
O=C(Nc1ccc(-c2n[nH]c(=S)o2)cc1)c1ccccc1Cl	G9a block 1.8µM
N#Cc1c(-c2ccc(Cl)cc2)no[n+]1[O-]	none (no result: HP1b binding inh, VDR inh, PLK1 PBD block, BAZ2B inh, G9a block)
CCOC(=O)Cc1csc(NC(=O)NC2(C(F)(F)F)Oc3ccccc3O2)n1	VDR inh inconclusive, PLK1 PBD block 11.9µM, BAZ2B inh inconclusive, G9a block 8.91µM
COc1cc(NCCCC(C)N)c2ncccc2c1 (stereo unspecified)	JMJD2A Tudor 22µM, VDR inh 45µM!, BAZ2B inh 32µM, G9a block inconclusive
Fc1ccccc1-c1n[nH]c(=S)n1C1CC1	G9a block 8.9µM (no result: JMJD2A Tudor, HP1b binding inh, VDR inh, PLK1 PBD block)
Cc1nn(CCC#N)c2nc(-c3ccccc3)cc(C(F)(F)F)c12	none
CSCC[C@H](NC(=O)N1CCn2c1nc1ccccc12)C(=O)NCc1ccccc1	JMJD2A Tudor inconclusive, BAZ2B inh inconclusive, G9a block 44.7µM
CCCC(=O)c1c[nH]c(C(=O)NCCc2ccccn2)c1	none
COC(=O)c1cc(NS(=O)(=O)c2ccc(NCc3cccnc3)c([N+](=O)[O-])c2)cc(C(=O)OC)c1	none
O=C(O)Cc1nc2nc3c(c(=O)n2[nH]1)CCCC3	JMJD2A Tudor 10µM, G9a block inconclusive
CC(C)c1ccc(NC(=O)c2ccc(F)c(S(=O)(=O)N3CCc4ccccc4C3)c2)cc1	none (no result: PLK1 PBD block)
CN(C(=O)c1ccno1)c1nnc(-c2ccccn2)s1	JMJD2A Tudor inconclusive, BAZ2B inh 50µM, G9a block inconclusive
